The values that follow come from PubChem BioAssay AID1508602 (The Scripps Research Institute Molecular Screening Center, 2020).

In all, about 650,000 compounds went through this assay and about 6,800 (1%) were called active. The sample as a whole holds a higher share of actives than the screen did. Values without a mark were called inactive. Rule as the data show it: active = activation above about 4.9%; inactive = the rest.

Sequence of G-protein coupled receptor 151 (Homo sapiens) (Q8TDV0 whole entry, looked up): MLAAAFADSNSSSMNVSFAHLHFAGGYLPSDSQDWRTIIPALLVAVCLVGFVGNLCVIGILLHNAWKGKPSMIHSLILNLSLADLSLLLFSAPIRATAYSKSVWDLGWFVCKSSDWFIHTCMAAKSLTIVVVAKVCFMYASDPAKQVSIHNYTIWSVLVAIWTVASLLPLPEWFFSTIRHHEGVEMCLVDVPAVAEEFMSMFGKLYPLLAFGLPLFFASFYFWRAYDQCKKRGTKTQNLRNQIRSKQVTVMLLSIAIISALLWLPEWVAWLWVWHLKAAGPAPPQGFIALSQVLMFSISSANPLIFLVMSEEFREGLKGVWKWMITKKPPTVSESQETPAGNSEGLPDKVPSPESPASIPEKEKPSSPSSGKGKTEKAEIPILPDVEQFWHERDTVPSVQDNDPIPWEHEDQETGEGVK

The assay has as its target G-protein coupled receptor 151 (Homo sapiens) (UniProt Q8TDV0). Description: activators of human GPR151, primary screen, cell-based, PathHunter beta-arrestin, luminescence (AID 1508602).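 Also: 0% = median of compound wells and 100% = cells with positive control.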 The conditions noted are these: PathHunter beta-arrestin GPR151 cells, at 11.2 µM, hits give high values.
Turning to `CCOC(=O)CSc1nc2sc(C(=O)OCC)c(C)c2c(=O)n1Cc1ccccc1`, the activation is 2.6%. For the compound `COc1ccc(Nc2ncc(-c3ccc(CO)cc3)n3ccnc23)cc1`, the activation was -0.0468%. `C#CCOc1ccc(C=C2C(=O)NC(=S)NC2=O)cc1Cl`: the activation was -0.112%. `COc1cccc(NC(=O)c2cc([N+](=O)[O-])ccc2NC(=O)CNCc2cccnc2)c1`: the activation is -1.03%. The figure for `O=C(Nc1ccc(S(=O)(=O)Nc2ncccn2)cc1)c1cncc(Br)c1` is -0.902%; for `O=C(C(Cc1ccccc1)N1Cc2ccccc2C1=O)N1CCOCC1` (stereo not given) it is -0.15%.

As for `COC(=O)c1c(NC(=O)c2ccc(Cl)c(Cl)c2)sc2c1CCCC2`, the activation was 0.167%. The figure for `Cc1ccc(C(=O)COc2ccc(C#N)cc2)c(C)c1` is 0.546%; for `CC1=C(C(=O)Nc2cccc(F)c2)C(c2ccccn2)C2=C(CCCC2=O)N1` (stereo not given) it is 4.99% (active); for `O=S(=O)(NC1CCCCC1)c1ccc(S(=O)(=O)n2cnc3ccccc32)cc1` it is 3.37%. To `CCCN1CCC(N2CCN(c3cccc(Cl)c3)CC2)CC1` belongs -0.685%; to `COc1ccccc1C1C(C(N)=O)=C(C)Nc2nc(CCCO)nn21` (stereo not given), 7.86% (active); to `O=C(NCCOc1ccccc1)c1cnc(N2CCCC2CO)s1` (stereo not given), -3.77%.

On to `COc1ccc(NC(=O)CN(c2cc(OC)ccc2OC)S(C)(=O)=O)c(OC)c1`, for which the activation was 0.777%. For the compound `Cc1cc(NC(=O)CSc2nnc3c(n2)[nH]c2ccc(S(=O)(=O)N4CCOCC4)cc23)no1`, the activation is -0.982%.

On to `NC1=NC(=O)/C(=C/c2ccccc2C(F)(F)F)S1`, for which the activation was -0.392%.

In the case of `O=C1CSC2=NCN(c3ccc(I)cc3)CN12`, the activation was 0.445%. The figure for `Cc1cccc(NC(=O)CSc2nc3[nH]ncc3c(=O)[nH]2)c1` is 5.01% (active). The figure for `CCCSc1nnc2c(n1)OC(c1cccc(Br)c1)Nc1ccccc1-2` (stereo not given) is -0.594%. Take `Cc1ccc(NCc2ccccc2CO)cc1`: the activation is -5.47%.

In the case of `O=C(c1ccc(N2CCC(NCc3cccc(F)c3F)CC2)cc1)N1CCCC(CO)C1` (stereo not given), the activation is 0.257%. On to `O=C(NCc1ccc(F)cc1)c1nn2c(C(F)(F)F)cc(-c3cccs3)nc2c1Cl`, for which the activation is 0.443%.

As to `O=C(CCN(Cc1ccc(Cl)cc1)S(=O)(=O)c1ccc(Br)cc1)NO`, the activation was 0.218%. For the compound `O=C(COc1ccc(Cl)cc1)Nc1ccc(F)c(F)c1`, the activation is 0.102%. As for `CC1CCCC(NC(=O)CSc2cc(=O)n(C)c3ccc(Cl)cc23)C1C` (stereo not given), the activation was 1.18%. Take `CC(Oc1cccc(Cl)c1)C(=O)O/N=C(\N)c1ccncc1` (stereo not given): the activation was -0.652%. The figure for `C=CCc1cc(C)ccc1OCCCn1ccnc1` is 2.6%. Regarding `CN(CC(=O)Nc1ccccc1Cl)S(=O)(=O)c1ccc(F)cc1`, the activation is -1.27%. The figure for `COc1ccccc1-n1c(C)nc2cc(C(=O)NCc3ccc4c(c3)OCO4)ccc21` is -0.911%; for `O=C(Nc1cccc(N2CCC(NCc3ccon3)CC2)c1)c1cccnc1` it is 5.91% (active); for `O=c1c2c([nH]c(=S)n1Cc1ccco1)-c1ccccc1CC21CCCCC1` it is -0.102%.

For `Cn1c(=NC(=O)CN2C(=O)c3ccccc3C2=O)sc2cc(F)cc(F)c21`, the activation was 0.254%. To `CCn1c(COc2ccccc2OC)nnc1SCC(=O)NC` belongs 1.05%; to `COCCNC(=O)CSc1nccn1Cc1ccco1`, 4.92% (active). The figure for `COCCNC(=O)CCCNC(=O)Cn1cnc2sc(C)c(C)c2c1=O` is 1.23%.

`COCc1c(C(=O)N/N=C/c2cccc(F)c2)nnn1-c1nonc1N`: the activation was -0.56%. The figure for `O=C1CCC(=O)NCC(=O)NCCOCCNC(=O)CN1` is -0.231%; for `Cc1nnc(C)n1/N=C/c1ccc(Br)cc1` it is 0.537%. To `COc1ccc(/C(=N/C(N)=S)Nc2ccccc2)cc1` belongs -0.629%; to `O=C(NCc1ccc2c(c1)OCO2)c1ccc(I)cc1`, -1.11%; to `CC(C)N1CCc2c(sc(NC(=O)Cc3ccccc3)c2C#N)C1`, 4.91% (active). The figure for `C=CCN(c1ccc(C(=O)Nc2cc(C)cc(C)c2)cc1)S(C)(=O)=O` is -0.236%; for `c1ccc(CSc2ncnc3sc4c(c23)CCCC4)cc1` it is 3.13%. With `O=C(NCCc1ccccn1)c1cn2ccsc2n1`, the activation is 0.225%. To `O=C(Cc1coc2ccc3ccccc3c12)NC1CCN(Cc2ccccc2)CC1` belongs 1.58%. `COCCNC(=O)c1cc2c(=O)n3ccccc3nc2n(CCc2ccccc2)c1=N`: the activation was 4.99% (active). To `CCCC(=O)Oc1ccc2c(-c3ccccc3)cc(=O)oc2c1` belongs 1.03%; to `O=C1/C(=C\c2cccs2)SC(=S)N1Cc1ccco1`, -0.646%; to `Cc1cccc(NC(=O)CSc2ncn[nH]2)c1`, -0.535%. The figure for `Cc1ccc(S(=O)(=O)c2nnn3c2nc(NCc2ccco2)c2ccccc23)cc1` is -0.413%.

As to `Cc1ccc(OCCN2CCNCC2)cc1C`, the activation was -1.28%.

As for `Cc1[nH]c2ccccc2c1/C=N/NC(=O)/C(=C/c1ccccc1O)NC(=O)c1ccccc1`, the activation was -5.34%. To `CCOCCCNC(=O)/C(C#N)=C/c1c(Oc2ccc(CC)cc2)nc2ccccn2c1=O` belongs -7.56%; to `CCN(CC)c1nc(Nc2cc(OC)c(OC)c(OC)c2)nc(N2CCOCC2)n1`, 5.49% (active); to `Cc1cccc(NC(=O)/C(=C\c2ccco2)NC(=O)c2ccccc2Br)c1`, 2.08%. Consider `O=C1NCCN(Cc2ccc(-c3ccccc3)cc2)C1CC(=O)N1CCCCC1` (stereo not given), for which the activation is 12.2% (active). The figure for `O=[N+]([O-])c1ccc(Nc2nc(Cl)nc(NCCN3CCOCC3)n2)cc1` is 3.01%; for `Cc1nc(N2CCN(C)CC2)c2c(C)c(C(=O)NC3CCCCC3)sc2n1` it is 0.833%. To `COc1ccc(C2=NN(C(=O)c3ccccc3Cl)C(c3cccc(OC)c3OC)C2)cc1OC` (stereo not given) belongs -0.321%; to `Cc1nn(C)c(C)c1-c1nc2ncnc(NCCO)c2[nH]1`, 7.4% (active); to `CN(C)C(=O)c1cc(-c2cn[nH]c2)ccc1NC(=O)OCc1ccccc1`, 0.0349%. The figure for `Nc1ncnc(Oc2ccccc2Cl)c1[N+](=O)[O-]` is 1.64%.

Regarding `COc1cccc(C(=O)Nc2ccc(N3CCCC3=O)cc2)c1`, the activation was -9.98%. To `Cn1c(SCC(=O)NC(Cc2ccccc2)C(=O)O)nnc1-c1ccncc1` (stereo not given) belongs -0.851%; to `CC(C(=O)NCc1ccc(F)cc1)n1c2ccccc2c2cn[nH]c(=O)c21` (stereo not given), 0.149%. To `CC(/C=N\NC(=O)CSc1nc(C)cc(C)n1)=C\c1ccccc1` belongs 9.38% (active); to `COCCNc1nc2nonc2nc1N1CCC(N2C[C@@H](C)O[C@@H](C)C2)CC1`, -0.822%. The figure for `COc1cccc(N2C(=O)C3CCCN3C2c2ccc(F)cc2)c1` (stereo not given) is 1.08%. With `O=C1Cc2cc(S(=O)(=O)Nc3ccc(C(F)(F)F)cc3)cc3c2N1CCC3`, the activation is -0.781%. In the case of `COCCNc1nc2nonc2nc1N(C)Cc1ccncc1C`, the activation is 8.73% (active). `CCOc1cc(CNCc2c(C(=O)O)n(CC)c3cc(OC)ccc23)ccc1OC`: the activation is -1.01%. To `Nc1cc(=O)nc(SCC(=O)Nc2nccs2)n1-c1ccc(F)cc1` belongs 5.12% (active). Consider `Cc1ccc(C(=O)COC(=O)c2ccc3nc(-c4ccccc4)c(-c4ccccc4)nc3c2)cc1`, for which the activation is -0.519%.

Take `CCC(=O)N(CCC(Cc1ccccc1)c1ccc2c(c1)OCO2)Cc1ccc(OC(C)C)cc1` (stereo not given): the activation was 6.12% (active). To `Cc1ccc(Cn2c(C)c3cnn(CC(=O)N4CCCC4)c(=O)c3c2C)cc1` belongs -0.279%; to `CCOC(=O)/C(C#N)=C\c1c(C)cc(C)c(COC)c1C`, 4.44%.

With `O=C(Nc1ccccc1[N+](=O)[O-])c1ccc2ccccc2n1`, the activation was 0.441%. Turning to `COc1cccc(/C=N/NC(=O)CC23CC4CC(CC(C4)C2)C3)c1O`, the activation is 0.719%.

`CCCN(CCC)C(=O)c1cc2cccc(OC)c2oc1=O`: the activation is 2.62%.

As to `O=[N+]([O-])c1ccc(Oc2ccc(Cl)c3cccnc23)c(Cl)c1`, the activation was 0.725%. As to `Cn1c(/C=C2\C(=O)Nc3ccccc32)nc2ccccc2c1=O`, the activation was 1.31%.

`C=CCn1c(=O)c2ccc(C(=O)NCc3ccc4c(c3)OCO4)cc2n(CC(N)=O)c1=O`: the activation is 10.5% (active). The figure for `Cc1ccc2nc(/C(C#N)=C/c3ccccc3F)[nH]c2c1` is -0.301%. For the compound `CC(=O)c1ccc(NC(=O)c2ccc(CN(c3ccc(C)c(C)c3)S(C)(=O)=O)cc2)cc1`, the activation was 5.09% (active). As to `CC(C)C(=O)NNS(=O)(=O)c1ccc([N+](=O)[O-])cc1`, the activation is 6.82% (active).

On to `CCCOc1ccc(-c2ccc(-c3noc(-c4ccc(OCC)cc4)n3)cc2)cc1`, for which the activation is -1.32%. The figure for `Cc1c(C(=O)Oc2ccccc2)sc2ncn(Cc3ccccc3F)c(=O)c12` is 1.05%. `CCOc1ccc(-n2c(C)cn3c4c(=O)n(CC(C)C)c(=O)n(C)c4nc23)cc1`: the activation was 0.368%. For `CCCOc1ccc(C2CC(=O)NC3=C2C(=O)CC(C)(C)C3)cc1` (stereo not given), the activation was 0.129%. With `CC1CCN(C(=O)C(NS(=O)(=O)c2ccc3c(c2)oc(=O)n3C)C(C)C)CC1` (stereo not given), the activation is 7.77% (active).
